Sampled rows, rich in hits. Any-hit rate of the full collection: about 11%.
FLuc inh = Photinus pyralis luciferase inhibition; P08659; AID 1347043; actives 2.5% (n = 76,000); purified P. pyralis luciferase, luminescence, biochemical; Potency, µM (doses to about 115 µM), hits mostly inhibitors; further: nearly all actives have a fitted effect of over 65% in size
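Purified 10nM P. pyralis luciferase with 10uM D-luciferin and 10uM ATP in 50mM Tris acetate pH 7.5, 10mM Mg acetate, 0.01% Tween-20, 0.05% BSA. qHTS titration; luminescence read by CCD imager.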
NPR1 antag = blocks ANP-stimulated signaling of human Npr1 receptor; HEK293 hNpr1 GloSensor cGMP, ANP-stimulated luminescence; actives 1.6% (n = 76,000); P16066; AID 1347048; Potency, µM (highest dose often 46.3 µM), most hits filed as inhibitors; calls by dose curve; further: nearly all actives have a fitted effect of over 60% in size
Target sequence (P16066 whole entry, looked up): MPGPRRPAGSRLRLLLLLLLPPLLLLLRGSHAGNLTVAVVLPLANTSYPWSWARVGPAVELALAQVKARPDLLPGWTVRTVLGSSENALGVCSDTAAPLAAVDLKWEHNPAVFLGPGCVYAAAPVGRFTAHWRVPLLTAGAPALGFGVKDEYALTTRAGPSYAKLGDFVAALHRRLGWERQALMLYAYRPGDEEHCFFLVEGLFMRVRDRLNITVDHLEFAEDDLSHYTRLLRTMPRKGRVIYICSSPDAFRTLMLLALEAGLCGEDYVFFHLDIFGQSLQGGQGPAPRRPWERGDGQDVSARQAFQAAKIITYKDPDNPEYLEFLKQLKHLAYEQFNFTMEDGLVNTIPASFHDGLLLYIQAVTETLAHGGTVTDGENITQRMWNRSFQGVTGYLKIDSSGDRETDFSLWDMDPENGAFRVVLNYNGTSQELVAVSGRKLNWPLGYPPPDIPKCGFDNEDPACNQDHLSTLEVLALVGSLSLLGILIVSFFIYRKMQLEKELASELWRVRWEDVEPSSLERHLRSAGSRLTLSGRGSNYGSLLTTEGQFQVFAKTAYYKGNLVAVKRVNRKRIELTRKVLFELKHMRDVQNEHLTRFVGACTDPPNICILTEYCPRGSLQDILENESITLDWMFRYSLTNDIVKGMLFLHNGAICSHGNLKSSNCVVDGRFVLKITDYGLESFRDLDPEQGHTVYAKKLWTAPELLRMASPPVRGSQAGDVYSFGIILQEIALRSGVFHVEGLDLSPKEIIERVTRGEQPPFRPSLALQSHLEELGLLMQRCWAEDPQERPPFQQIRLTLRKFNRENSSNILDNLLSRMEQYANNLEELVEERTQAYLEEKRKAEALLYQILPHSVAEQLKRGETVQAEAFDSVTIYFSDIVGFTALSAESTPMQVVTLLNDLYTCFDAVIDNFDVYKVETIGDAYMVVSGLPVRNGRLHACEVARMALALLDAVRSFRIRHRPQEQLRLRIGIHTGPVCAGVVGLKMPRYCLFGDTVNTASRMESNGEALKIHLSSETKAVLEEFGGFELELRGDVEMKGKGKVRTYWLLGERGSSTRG
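HEK293 cells stably expressing human Npr1 and cGMP GloSensor pGS-40F, loaded 2 h with 2% GloSensor reagent, given compound 30 min at room temperature. Luminescence read before and 20 min after 0.1 nM hNppA.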
HEK293 tox = HEK 293 cell cytotoxicity | HEK 293 viability, ATP luminescence (CellTiter-Glo), 48-72 h | Potency, µM (doses to about 115 µM), hits mostly inhibitors | actives 6.6% (n = 94,000) | AID 1345083; further: nearly all actives have a fitted effect of over 60% in size
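HEK 293 seeded at 250 cells/well receive compound via pintool. After 48 or 72 hr at 37 degree Celsius, 5% CO2 and 95% humidity, CellTiter-Glo is dispensed and luminescence read following 10 min at room temperature.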
3T3 cytotox = NIH 3T3 cell cytotoxicity; NIH 3T3 viability, CellTiter-Glo ATP luminescence, 48-72 h; Potency, µM (top dose mostly 96.7 µM), most hits filed as inhibitors; actives 4.3% (n = 94,000); further: nearly all actives have a fitted effect of over 55% in size
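Viability of NIH 3T3 cells after 48 or 72 hr compound treatment at 37 °C was assessed by CellTiter-Glo, with luminescence imaged following a 10 min room-temperature step.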
Numbers stand for hits. Unless noted, the call rests on the fitted dose curve; in most records, active means well fitted curve in the direction sought with a large enough effect; inconclusive means small, poorly fitted or top-dose-only effect, or another doubt; inactive means no such curve, though single readings can be large; an effect the other way counts as inactive or inconclusive.

For COc1ccc2nc(C[C@@H]3C[C@@H](C(C)C)[C@H](CNC(=O)COCC(=O)O)C=C3C)[nH]c2c1 the results were FLuc inh inactive, NPR1 antag inactive, HEK293 tox inactive and 3T3 cytotox inactive.
For O=C(c1ccc2ccccc2n1)N1CCC(c2n[nH]c(=O)n2-c2ccccc2)CC1 the results were FLuc inh inactive, NPR1 antag inactive, HEK293 tox inactive and 3T3 cytotox 45µM.
Screening CCc1nc2c(c(-c3ccc(Cl)cc3)n1)CN([S+](=O)([O-])c1cccc(C(F)(F)F)c1)CC2 returned FLuc inh inactive, NPR1 antag inactive, HEK293 tox inactive and 3T3 cytotox inactive.
`O=C(Nc1ccccc1)N1CCCC(c2nc(C3CCOCC3)no2)C1` (stereo not drawn) gave FLuc inh inactive, NPR1 antag inactive, HEK293 tox inactive and 3T3 cytotox inactive.
Screening Cc1ccc(C(=O)NC2CCN(c3cc(-c4ccccc4)[nH]n3)CC2)cc1F returned FLuc inh inactive, NPR1 antag inactive, HEK293 tox inconclusive and 3T3 cytotox 35µM.
For CCOC(=O)[C@@H]1[C@@H](OC)C(=O)N(C(C)C)C12CCN(C(=O)c1csc(-c3cccs3)n1)CC2 the results were HEK293 tox inconclusive and 3T3 cytotox inactive.
CCCN(C)C(=O)c1csc(N2CCN(c3cccc(Cl)c3)CC2)n1 was read as FLuc inh inactive, NPR1 antag inconclusive, HEK293 tox 32µM and 3T3 cytotox inconclusive.
`CCCn1cc(-c2ccnc(NC3CCN(Cc4cccnc4)CC3)n2)c(C)n1` gave FLuc inh inactive, NPR1 antag inconclusive, HEK293 tox 28.2µM and 3T3 cytotox inconclusive.
`Cn1cc(-c2cccc(CCOc3cnc4c(ccn4CC(=O)O)c3)c2)cn1` gave FLuc inh 70.8µM, NPR1 antag inactive, HEK293 tox inactive and 3T3 cytotox inconclusive.
Screening O=C(c1c[nH]c2ccccc12)N1CCN(c2cc(-c3cccs3)[nH]n2)CC1 returned FLuc inh inactive, NPR1 antag inactive, HEK293 tox 44.7µM and 3T3 cytotox inconclusive.
For Cc1nn(-c2ccccc2)c2c1C(C1CC1)N(C1CCN(C(=O)c3ccc(F)cc3)C1)C2=O (stereo not drawn) the results were HEK293 tox 35µM and 3T3 cytotox inconclusive.
Screening CCNC(=O)N1CC2=CC(C)(C)COc3ccc(OC)c(c32)C1 returned HEK293 tox inconclusive and 3T3 cytotox inactive.
Fc1ccccc1CN1CCNc2cnc(Nc3ccccc3)cc2C1 was read as FLuc inh inactive, NPR1 antag inconclusive, HEK293 tox 100µM and 3T3 cytotox inconclusive.
For O=C(c1ccc2ccccc2n1)N1CCC(c2nc(CCOCC3CC3)no2)C1 (stereo not drawn) the results were HEK293 tox inactive and 3T3 cytotox inactive.
Screening Cn1ccc2c(C(=O)NCc3cccnc3)nc(-c3cncnc3)cc21 returned FLuc inh inactive, NPR1 antag inactive, HEK293 tox inactive and 3T3 cytotox 44.7µM.
`O=C(NC[C@H]1O[C@H](Cc2cc(-c3ccccc3)on2)CC[C@@H]1O)c1ccccc1F` gave FLuc inh inactive, NPR1 antag inactive, HEK293 tox inconclusive and 3T3 cytotox inactive.
Cc1cccc(-c2cnc3[nH]cc(CC(N)=O)c3c2)c1 was read as FLuc inh inactive, NPR1 antag inactive, HEK293 tox inconclusive and 3T3 cytotox inconclusive.
For CCCNC(=O)N1CCN(Cc2c(C)noc2C)CC1 the results were FLuc inh inactive, NPR1 antag inactive, HEK293 tox inconclusive and 3T3 cytotox inactive.
CC(C)(C)C1CCC2(CC1)NC(=O)N(CC(=O)Nc1ccc3c(c1)OCCO3)C2=O (stereo not drawn) was read as FLuc inh inconclusive, NPR1 antag inactive, HEK293 tox inconclusive and 3T3 cytotox 28.2µM.
For COc1ccc(C(=O)NC2CCN(c3nccc(Nc4ccc(C)cc4)n3)CC2)cc1 the results were HEK293 tox 35µM and 3T3 cytotox inconclusive.
Cc1noc(-c2ccc(OC(F)(F)F)cc2)c1C(=O)NCc1ccsc1 was read as FLuc inh inactive, NPR1 antag inactive, HEK293 tox inconclusive and 3T3 cytotox inactive.
CCn1ccc2sc(C)c(C(=O)N3CCN(c4ccc(F)cc4)CC3)c2c1=O was read as FLuc inh inactive, NPR1 antag inactive, HEK293 tox inconclusive and 3T3 cytotox inactive.
COc1cc(OC)cc(C(=O)NC2CCN(c3cc(-c4ccc(F)cc4)[nH]n3)C2)c1 (stereo not drawn) was read as FLuc inh inactive, NPR1 antag inactive, HEK293 tox inconclusive and 3T3 cytotox inconclusive.
`COCCOc1cc(C)c2c(c1C)C[C@H](C(C)C(=O)NCc1cccs1)CC2` (stereo partly drawn) gave FLuc inh inactive, NPR1 antag inactive, HEK293 tox 50µM and 3T3 cytotox inconclusive.
Screening O=C(C1CCCN1C(=O)c1ccc(F)cc1)N1CCC(c2nc3ccncc3[nH]2)CC1 (stereo not drawn) returned HEK293 tox inactive and 3T3 cytotox inactive.
`O=C(NC1CCCCC1)c1ccc2oc(-c3ccccn3)nc2c1` gave HEK293 tox inactive and 3T3 cytotox inactive.
Screening COc1ccc2[nH]c3c(c2c1)CCNC31CCN(C(=O)Cn2c(=O)oc3ccccc32)CC1 returned FLuc inh inactive, NPR1 antag inactive, HEK293 tox inconclusive and 3T3 cytotox inactive.
For Cc1ccc2c(n1)N(C)[C@H](CO)CCN(Cc1cn(C)c3ccccc13)C2 the results were FLuc inh inactive, NPR1 antag inactive, HEK293 tox inconclusive and 3T3 cytotox inactive.
`COc1ccc(-c2cnc3[nH]cc(CC(=O)NCc4cnccn4)c3c2)cc1` gave FLuc inh inconclusive, NPR1 antag inactive, HEK293 tox inconclusive and 3T3 cytotox 32µM.
COc1ccc(CCNC(=O)c2cc3n(n2)CC(c2ccc(Cl)cc2)OC3)cc1OC (stereo not drawn) was read as FLuc inh inactive, NPR1 antag inconclusive, HEK293 tox 45µM and 3T3 cytotox inconclusive.
`COc1ccccc1-c1[nH]nc2ncc(-c3c(C)noc3C)nc12` gave FLuc inh inactive, NPR1 antag inactive, HEK293 tox 89µM and 3T3 cytotox inconclusive.
Screening O=C(Nc1cccn2nc(C3CCC3)nc12)c1ccccn1 returned FLuc inh inactive, NPR1 antag inactive, HEK293 tox inconclusive and 3T3 cytotox 8.91µM.
O=C1COCC2(CN1Cc1ccccc1)CN(c1cccnc1)C2 was read as FLuc inh inactive, NPR1 antag inactive, HEK293 tox inactive and 3T3 cytotox 89µM.
For c1ccc(Oc2cc3c(cn2)NCCN(Cc2ccc4[nH]ccc4c2)C3)cc1 the results were FLuc inh inactive, NPR1 antag inconclusive, HEK293 tox 89µM and 3T3 cytotox inconclusive.
For COc1ccc2c(c1)nc1n2[C@@H](CNCc2ccc3c(c2)OCO3)COC1 the results were FLuc inh inactive, NPR1 antag inconclusive, HEK293 tox 56.2µM and 3T3 cytotox inconclusive.

Assay outcomes: PubChem, National Center for Advancing Translational Sciences (NCATS)
